Consider 58 compounds from PubChem BioAssay AID463173 (ICCB-Longwood Screening Facility, Harvard Medical School, 2010).

SMILES strings stand for the structures. The campaign covered roughly 52,000 compounds. About 4,300 (8.3%) were called active. No stated cut-off is given here; in the data, active means survival mostly below about 52% (no sharp cut-off); inactive means mostly above about 56%. This excerpt belongs to a sample that is enriched for actives.

This test has as its system DeltatarO mutant. Description: growth inhibition of S. aureus wild type versus tarO mutant, primary screen, teichoic acid synthesis inhibitors, RN4220, OD600 (AID 463173). Conditions: OD600, 18 h, stronger effect = lower value, screened at 18.75 µg/mL (by protocol).
In the case of `CCOc1ccccc1CNC(=O)c1ccc(Cn2c(SCc3ccccc3)nc3cccnc32)cc1`, the survival is 74% (inactive). With `Cc1cccc(NC(=O)c2ccc3c(c2)CCN3S(=O)(=O)c2ccccc2)c1C` the figure was 38% (active); with `CCOC(=O)c1ccc(CN(Cc2ccc(Cl)cc2Cl)S(=O)(=O)c2cccc(Cl)c2)cc1`, 80% (inactive); with `Cc1ccc(-c2ccc(CCC(=O)O)n2-c2cccc(C)c2C)cc1`, 34% (active). Take `CCCN1C(C(=O)c2ccccc2)=C(OC(=O)COc2ccccc2)c2ccccc2S1(=O)=O`: the survival was 49% (inactive). In the case of `N#Cc1ccc(C(=O)NCc2ccc3c(c2)CCN3C(=O)c2ccc(F)cc2)cc1` it was 83% (inactive). In the case of `COc1ccc(Br)cc1CNC(=O)c1ccc2c(c1)nc1n2CCC(C)C1` (stereo not drawn) it was 75% (inactive); in that of `COc1ccccc1NC(=O)CCn1nc(-c2ccccc2)c2ccccc2c1=O`, 42% (active); in that of `CCOC(=O)c1c(C)c(-c2ccccc2)n(CC(=O)Nc2ccc(OCC)cc2)c1C`, 73% (inactive). With `CCn1c(=O)c2cc(C(=O)Nc3cc(C)c(Cl)cc3OC)sc2c2ccccc21` the figure was 69% (inactive).

In the case of `CCOC(=O)Cc1c(C)nc2cc(-c3ccc(C(C)(C)C)cc3)nn2c1C`, the survival was -4% (active). With `Cc1nn(C)c(C)c1CCNC(=O)Nc1ccccc1C(F)(F)F`, the survival is 6% (active). Turning to `COc1ccc(Cl)cc1NC(=O)c1c(NCc2ccc(C)o2)sc2c1CCC(C)C2` (stereo not drawn), the survival is 81% (inactive). In the case of `COc1cc(NC(=O)N2CCC(CN3CCc4ccccc4C3)CC2)cc(OC)c1`, the survival is 70% (inactive). For the compound `COc1ccc(NC(=O)C2CCN(S(=O)(=O)c3c(C)noc3/C=C/c3ccc(C)cc3)CC2)cc1Cl`, the survival was 82% (inactive).

Consider `O=C(c1cnc2c(c1)COc1ccc(Cl)cc1-2)c1ccccc1O`, for which the survival is 105% (inactive). With `NC(=O)C1CCN(C(=O)C2CCN(S(=O)(=O)c3ccc(-n4cnnn4)cc3)CC2)CC1` the figure was 97% (inactive).

Regarding `CN(C)c1ccc(C(CNC(=O)c2ccccc2F)N2CCc3ccccc32)cc1` (stereo not drawn), the survival is 105% (inactive). For `Cc1ccc(-c2nc3scc(CCNS(=O)(=O)c4ccc(Oc5ccccc5)cc4)n3n2)cc1`, the survival was 115% (inactive). In the case of `COc1ccc(CCNC(=O)CCCCn2c(=O)c3ccccc3n(Cc3ccccc3C)c2=O)cc1OC` it was 95% (inactive); in that of `Cc1ccc(C(=O)O)cc1-n1c(C)ccc1-c1ccccc1`, 59% (inactive). Regarding `CCc1ccc(-c2nc(CN3CCC(C(=O)NCCc4ccc(C)cc4)CC3)c(C)o2)cc1`, the survival is 95% (inactive). Regarding `Cc1cccc(NS(=O)(=O)c2ccc3oc(=O)c4ncn(C)c4c3c2)c1C`, the survival was 109% (inactive). As to `Cc1cc(C)c2c(CC(=O)Nc3cc(C(F)(F)F)ccc3Cl)coc2c1`, the survival was 66% (inactive). Consider `Cc1ccc(O)c(NC(=O)COCc2cc(-c3ccco3)on2)c1`, for which the survival was 95% (inactive). For the compound `Cc1ccc(Nc2nc3nonc3n3cnnc23)cc1Cl`, the survival was 70% (inactive). For the compound `COc1ccc(CCNS(=O)(=O)c2ccc(N3CCCCS3(=O)=O)cc2)cc1OC`, the survival is 69% (inactive). As for `COc1ccc(NC(=O)C(C)n2nc(-c3ccc(C)c(C)c3)ccc2=O)cc1OC` (stereo not drawn), the survival is 69% (inactive). As for `CCN(CC)CCCNC(=O)c1sc2nc3n(c(=O)c2c1C)CCCCC3`, the survival is 111% (inactive). With `CC(=O)c1nnn(-c2ccc(C)cc2Cl)c1C` the figure was 65% (inactive); with `CCOC(=O)c1c(C)[nH]c(CCC(=O)NCc2ccccc2Cl)c1C`, 98% (inactive). With `Cc1ccc(Sc2c(C(=O)NCc3ccccc3C)[nH]c3ccccc23)cc1` the figure was 77% (inactive); with `CCc1ccc(CN2CCc3nc(Nc4ccccc4)ncc3C2)cc1`, 84% (inactive); with `Cc1ccc(C)c(NC(=O)C(NS(=O)(=O)c2ccc3c(c2)CCC(=O)N3)c2ccccc2)c1` (stereo not drawn), 113% (inactive). In the case of `Cc1ccc(-c2noc(-c3ccc(NCc4ccco4)c([N+](=O)[O-])c3)n2)cc1` it was 98% (inactive); in that of `Cc1cc(C)cc(OC(C)C(=O)Nc2c(C(=O)c3ccccc3)oc3ccccc23)c1` (stereo not drawn), 17% (active); in that of `CC(C)CN(c1ccccc1)S(=O)(=O)c1nnc(NC(=O)c2ccco2)s1`, 31% (active). On to `COc1cc(OC)c(NC(c2nnc(-c3ccccc3)o2)c2ccc(F)cc2Cl)cc1Cl` (stereo not drawn), for which the survival was 61% (inactive).

With `Cc1csc(=Nc2ccccc2)n1-c1ccccc1`, the survival was 81% (inactive). Take `Cn1c(=O)oc2cc(S(=O)(=O)NC(Cc3ccccc3)C(=O)Nc3ccc(F)c(Cl)c3)ccc21` (stereo not drawn): the survival was 83% (inactive).

In the case of `O=C(NCc1ccccc1Br)c1cnc2sc(N3CCCCCC3)nn2c1=O`, the survival was 94% (inactive). In the case of `CC(C)Cc1cc(C(=O)O)nc(=O)[nH]1` it was 105% (inactive); in that of `Cc1nc2nc(SCC(=O)Nc3cccc(Cl)c3)nn2c(C)c1Cc1ccccc1`, 85% (inactive); in that of `Cc1ccc(NC(=O)Cn2c(=O)ccc3cc(S(=O)(=O)N4CCC(C)CC4)ccc32)cc1C`, 71% (inactive). As to `CC(=O)Nc1cccc(NC(=O)C(=O)NCCc2csc3nc(-c4ccccc4F)nn23)c1`, the survival was 64% (inactive). Regarding `Cc1ccc(-c2nn3c(-c4ccccc4)nnc3c3ccccc23)cc1`, the survival was 86% (inactive). For `COc1cccc(-c2nc3c(c(SCC(=O)Nc4cc(C)ccc4C)n2)Cc2c(CO)cnc(C)c2O3)c1`, the survival is 77% (inactive). As for `Cc1ccc(-c2nc(C(=O)NCc3ccc(Cl)cc3)c3n2CCCCC3)cc1`, the survival is 56% (inactive).

For the compound `O=C(CCC1N=C2c3ccccc3N=C(SCc3ccc(F)cc3)N2C1=O)N1CCN(c2ccccc2)CC1` (stereo not drawn), the survival is 57% (inactive). Turning to `Cc1ccc(S(=O)(=O)Nc2nc3n(n2)C(c2ccc(Cl)cc2)C=C(c2ccccc2)N3)cc1` (stereo not drawn), the survival is 2% (active). `Cc1ccc(NC(=O)C2CCC(CNS(=O)(=O)c3cccc4nsnc34)CC2)c(Cl)c1` (stereo not drawn): the survival is 47% (active). For `CCOc1cc(C2Nc3ccccc3-c3nnc(SCc4ccccc4)nc3O2)ccc1OC` (stereo not drawn), the survival is 45% (active). In the case of `Cc1ccc(CCNC(=O)CCSCc2ccc(Cl)cc2)cc1` it was 82% (inactive). In the case of `COc1ccc(NC(=O)Cn2c(=O)n(CCC(=O)NCC3CCCO3)c(=O)c3cc(OC)c(OC)cc32)cc1` (stereo not drawn) it was 72% (inactive); in that of `COc1ccccc1/C=C/c1nc2ccccc2n1C(C)C`, 8% (active).

In the case of `COc1ccccc1/C=C/c1nc(C#N)c(NC(C)c2ccccc2)o1` (stereo not drawn), the survival is 70% (inactive). In the case of `COc1ccccc1CCNC(=O)c1cccn1-c1nnc(N2CCCCC2)s1` it was 95% (inactive). As for `Cc1ccccc1Nc1c(-c2c[nH]c3ccccc23)nc2cccc(C)n12`, the survival was 144% (inactive).
